# Screens (PubChem BioAssay)
# TDP1 cell CPT = qHTS for Inhibitors of human tyrosyl-DNA phosphodiesterase 1 (TDP1): qHTS in cells in presence of CPT; chicken DT40 Tdp1-/-;hTDP1 cells + 20 nM CPT, ATP luminescence, 48 h; Potency, µM (titrated, usually from 46.2 µM), without a hit: at the top dose activity change, negative = growth inhibition, hits mostly inhibitors; hit rate 12% among 420,000; AID 686979, 2013; note: potency is the fitted concentration of half-maximal effect; % is set by controls: 0 for no effect and ±100 for the full control effect; nearly all actives have a fitted effect of over 55% in size
#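 Chicken DT40 Tdp1-/- cells complemented with human TDP1, 400 cells/well, exposed to compounds plus 20 nM camptothecin for at least 48 h at 37 C; viability read as ATP content by CellTiter-Glo luminescence.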
# IL-1B inflam inh = qHTS for Inhibitors of Inflammasome Signaling: IL-1-beta AlphaLISA Primary Screen; AID 743279, 2014; activity change, % at 57.5 µM; THP-1 LPS/ATP IL-1B secretion, AlphaLISA, 16 h; stronger effect = lower value; hit rate 4.7% among 360,000; in the data active = activity change below about -50%; inconclusive = mostly about -30% to -49%; note: % is set by controls: 0 for no effect and ±100 for the full control effect
#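 Secreted IL-1B measured by AlphaLISA bead assay after 16 h compound exposure of THP-1 cells; compounds (final up to 57.5 uM) added 1 h before LPS (250 ng/mL) and ATP (1.25 mM) stimulation; lower signal means less secretion.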
# TGFb inhibitor = qHTS for Inhibitors of TGF-b; hit rate 1.2% among 410,000; AID 588855, 2011; Potency, µM (doses to about 46.1 µM), for inactives: top-dose activity, negative = inhibition, usual class: inhibitors; HepG2 CAGA-GFP TGF-b/SMAD3 reporter, GFP fluorescence, 18 h; TGF-beta stimulated, 500 pg/mL final; note: potency is the fitted concentration of half-maximal effect; % is set by controls: 0 for no effect and ±100 for the full control effect; nearly all actives have a fitted effect of over 65% in size
#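 Cell-based qHTS in HEPG2 carrying a CAGA-GFP Smad reporter; compounds added before 500 pg/mL final TGF-beta, 18 h incubation at 37 degrees C, GFP fluorescence quantified per cell by imaging cytometry.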
# HepG2 tox = qHTS for Inhibitors of TGF-b: Cytotox Counterscreen. HepG2 CAGA-GFP viability, ATP luminescence, 18 h. Potency, µM (highest dose often 46.1 µM), without a hit: at the top dose activity change, negative = cytotoxicity, most hits filed as cytotoxic. hit rate 0.76% among 410,000; note: potency is the fitted concentration of half-maximal effect
#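 HepG2 CAGA-GFP cells (1000/well, DMEM with 1% FBS) received compound, then TGF-beta at 500 pg/mL final, and were incubated 18 hours at 37 degrees C. Viability was read by CellTiter-Glo luminescence. Media-only wells were set as complete cell-killing and DMSO as no toxicity.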
# TDP1 cell noCPT = qHTS for Inhibitors of human tyrosyl-DNA phosphodiesterase 1 (TDP1): qHTS in cells in absence of CPT. DT40 Tdp1-/- hTDP1 cells, no CPT, ATP luminescence, 48 h. Potency, µM (titrated, usually from 46.2 µM), for inactives: at the highest dose activity change, negative = growth inhibition, usual class: inhibitors. hit rate 15% among 420,000. AID 686978, 2013; note: potency is the fitted concentration of half-maximal effect; % is set by controls: 0 for no effect and ±100 for the full control effect; nearly all actives have a fitted effect of over 55% in size
#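 Stably hTDP1-transfected Tdp1-null chicken DT40 cells were treated with library compounds minus camptothecin and grown for at least 48 hr at 37 °C, after which cellular ATP was quantified by luminescence.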
# ASM inhibitor = Inhibitors of Secretory Acid Sphingomyelinase (S-ASM): qHTS; Potency, µM (series often up to 57.5 µM), for inactives: at the top dose activity change, negative = inhibition, usual class: inhibitors; Sphingomyelin phosphodiesterase (Homo sapiens), P17405; hit rate 0.006% among 340,000; placental ASM, HMU-PC fluorogenic substrate, 60 min; note: potency is the fitted concentration of half-maximal effect
#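 Fluorogenic HMU-PC substrate (9 uM final) is turned over by placental ASM in 60 min at 37 C after a 10 min compound preincubation. Reaction ended by alkaline stop (pH 10), with fluorescence read at 386/447 nm.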
# * marks the source's active call; other numbers are inactive results; ? = inconclusive; / = not tested or not shown. Most compounds without a hit are left out; they make up all but 19% or so of the library. Unless noted, calls come from the whole dose curve; as a rule, active = well fitted curve in the direction sought with a large enough effect; inconclusive = small, poorly fitted or top-dose-only effect, or another doubt; inactive = no such curve, though single readings can be large; an effect the other way counts as inactive or inconclusive.
SMILES,TDP1 cell CPT,IL-1B inflam inh,TGFb inhibitor,HepG2 tox,TDP1 cell noCPT,ASM inhibitor
CSc1cc(/C=N/O)c(SC)s1,-22%,-18,-7%,0%,?,1%
Cc1ccc(CCNC(=O)c2nn(C)c3c2CSc2ccccc2-3)cc1,-24%,/,-14%,-23%,-13%,/
COc1ccc(NC(=O)c2cc(-c3cc(C)cc(C)c3O)n[nH]2)cc1Cl,21µM*,-79*,?,-103%,?,?
CCOC(=O)C1CCCN(C(=S)Nc2ccc(Nc3ccccc3)cc2)C1 (stereo not given),?,-96*,9%,5%,23µM*,-2%
COc1cc(C=NNC(=S)Nc2ccc(S(=O)(=O)N3CCCCC3)cc2)cc(OC)c1OC,16µM*,-17,-20%,-10%,8.2µM*,/
CC(C)c1ccc(NC(=O)c2cc(S(=O)(=O)NCc3ccccc3Cl)ccc2F)cc1,6.5µM*,/,?,-82%,9.2µM*,/
Cc1cc(NC(=O)COc2ccc3oc4ccccc4c3c2)no1,?,23,-5%,-4%,21µM*,-2%
CCOc1ccc(C(=O)Nc2cc(NC(=O)c3ccc(OCC)c(Cl)c3)cc(C(=O)O)c2)cc1Cl,2.1µM*,22,4%,-1%,-17%,-1%
CC1CCN(C(=O)/C=C/c2ccc(C(C)(C)C)cc2)CC1,?,-14,0%,-32%,21µM*,-1%
Cc1onc(-c2ccccc2)c1C(=O)N1CCN(c2ccc([N+](=O)[O-])cc2)CC1,?,-2,4%,-10%,21µM*,-12%
Cc1ccc(NS(=O)(=O)c2cccc(C(=O)Nc3c(C)n(C)n(-c4ccccc4)c3=O)c2)cc1,-4%,0,-2%,-7%,9%,-1%
COc1cccc(NC(=O)C(Cc2ccccc2)n2cccc2)c1 (stereo not given),-21%,-73*,?,-6%,-23%,-2%
COc1ccc(CN(C(=O)COc2ccccc2OC)C2CCS(=O)(=O)C2)cc1 (stereo not given),-15%,/,-22%,-2%,-18%,/
COc1ccc(NC(=O)c2cccc(N3C(=O)C4C5CCC(C5)C4C3=O)c2)cc1 (stereo not given),?,12,-9%,-4%,?,/
Cc1ccc(-c2nc3c4ccccc4ccn3c2Cc2cccc(Cl)c2)cc1,?,24,/,/,?,/
Cc1ccc(OCC(=O)N(C)CC(=O)NCc2ccco2)c(Br)c1,4%,4,-19%,-3%,-29%,-1%
CCNc1nc(NCC)n2c(SC(C(=O)Nc3cc(C)ccc3OC)c3ccccc3)nnc2n1 (stereo not given),?,-104*,-8%,3%,?,-17%
O=C(Nc1ccccc1N1CCN(C(=O)c2ccc(Cl)cc2)CC1)c1ccc([N+](=O)[O-])o1,21µM*,-76*,?,-14%,?,-6%
Clc1ccc2c(N/N=C/c3ccc(Br)cc3)ccnc2c1,?,-98*,25%,1%,?,41%
O=C(N/N=C/c1c[nH]c2ccccc12)c1cc(-c2ccc3ccccc3c2)n[nH]1,3.7µM*,-99*,16µM*,-39%,?,?
Cc1ccc(C(=O)CCC(=O)NC2=NCCS2)cc1,?,10,2%,1%,?,5%
